# Data reported in article PMC5540273 (PLoS ONE, 2017).
# What was measured:
# Settings in all cases: concentration: 1 μM, replicates: in singlicate; n = 1
# TAK1 = system: T1, TAK1
# T1 construct: gene MAP3K7
# TAOK1 = system: TAOK1
# TAOK2 = system: TAOK2
# TAOK3 = system: TAOK3
# TBK1 = system: TBK1
# TEC = system: TEC
# TESK1 = system: TESK1
# TGFBR1 = system: TGFBR1
# TGFBR2 = system: TGFBR2
# TIE1 = system: TIE1
# 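Also: KINOMEscan kinase panel screen.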
SMILES,%Inh (TAK1) [%],%Inh (TAOK1) [%],%Inh (TAOK2) [%],%Inh (TAOK3) [%],%Inh (TBK1) [%],%Inh (TEC) [%],%Inh (TESK1) [%],%Inh (TGFBR1) [%],%Inh (TGFBR2) [%],%Inh (TIE1) [%]
COc1cc2nccc(Nc3cccc(Oc4ccccc4)c3)c2cc1OC.Cl [GW284543],0,0,0,0,0,45,3,41,0,9
COc1cccc(C2=C(N(C)c3ccccc3)C(=O)NC2=O)c1 [SB-334865],0,0,0,0,3,2,24,29,10,0
COC(=O)c1c(-c2ccccc2)c2cc(Br)ccc2c(=O)n1Cc1ccc(NC(=O)CCC(=O)O)cc1,19,0,0,0,22,10,39,10,0,0
